40 molecules from PubChem BioAssay can be followed below.

Active and inactive are the calls of the source.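 The calls were made as follows, unless noted: active = inhibition above 50%; inactive = the rest.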

The nature of the first assay: antimalarial activity against Dd2 strain (AID 2302;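 active = growth inhibition above 50% at the single 2 µM test dose, taken to imply half-maximal potency below 2 µM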;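 also: 0% = DMSO untreated growth and 100% = chloroquine plus artemisinin killed control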). As to conditions: P. falciparum Dd2 in RBCs, LDH growth readout, 72 h; at 2 µM; active compounds read high.
Take `O=C(N[C@H]1CCN(Cc2ccc(OCCN3CCNCC3)c(Br)c2)C1)c1ccc(Cl)c(Cl)c1`: the growth inhibition is 36% (inactive).

On to `CCOc1cc(C(=O)NC2CCN(Cc3ccccc3)CC2)ccc1-c1nc2ccc(Cl)cc2[nH]1`, for which the growth inhibition was 84% (active).

With `O=C(Nc1cccc(-c2ccc(-c3nc4ccccc4[nH]3)cc2)c1)c1cnn2cccnc12`, the growth inhibition was 1% (inactive).

As for `Cc1cccc2[nH]c(-c3ccc(-c4ccc(NC(=O)Nc5cccc(C#N)c5)cc4)cc3)nc12`, the growth inhibition was 100% (active).

With `CCN1CCN(CCCCNc2c3ccccc3nc3ccccc23)CC1`, the growth inhibition is -5% (inactive).

For `CCc1c(C)nc(-n2nc(C)cc2NC(=O)CC(c2ccccc2)c2ccccc2)[nH]c1=O`, the growth inhibition was 98% (active).

`Cc1cc(CN2C(=O)C(c3ccccc3)(c3ccccc3)N=C2N)c(C(F)(F)F)o1`: the growth inhibition was 84% (active).

For the molecule `CC(=O)Nc1ccc(CN2CCC(NC(=O)c3ccc(-c4cccc(Cl)c4)s3)CC2)cc1`, the growth inhibition was 59% (active).

Take `COc1ccc2nccc(NN=Cc3ccccc3[N+](=O)[O-])c2c1`: the growth inhibition is 100% (active).

Turning to `Cc1cc(C(=O)OCC(N)=O)c(C)n1-c1ccc(F)cc1`, the growth inhibition is 96% (active).

For the molecule `COc1ccc(Nc2nc(NN=Cc3ccc(-c4ccc([N+](=O)[O-])cc4)o3)nc(Nc3ccccc3)n2)cc1`, the growth inhibition is 17% (inactive).

For `COc1ccc2nccc([C@@H](O)CN3CCC(NC(=O)c4ccc(Cl)c(Cl)c4)CC3)c2c1`, the growth inhibition is 57% (active).

With `Cc1cccc2[nH]c(-c3ccc(-c4ccc(CN5CCN(CC6CCCN(C)C6)CC5)cc4)cc3)nc12` (stereo not given), the growth inhibition is 99% (active).

Take `CCOc1ccc(OCCCON2C(N)=NC(N)=NC2(C)C)cc1`: the growth inhibition was 94% (active).

Turning to `Cc1cccc(-n2nc(C)c3c2NC(=O)CC3C(=O)c2ccc(Cl)s2)c1` (stereo not given), the growth inhibition is 85% (active).

In the case of `CCN(CCCN1CCCCC1)c1cc(C)nc(Nc2cc(Cl)ccc2C)n1`, the growth inhibition was 37% (inactive).

For `O=C(Nc1ccc(Cl)cn1)c1sc2ccccc2c1O`, the growth inhibition was 18% (inactive).

On to `Nc1c(Cl)cc(C(O)CNCCCCCCOCCc2ccc(CO)s2)cc1Cl` (stereo not given), for which the growth inhibition is 71% (active).

As for `COc1ccccc1C(C)NCC(=O)Nc1ccccc1Sc1ccccc1` (stereo not given), the growth inhibition was 7% (inactive).

With `COc1ccccc1/C=C/C(=O)N(C)C1CCN(CCCCCNC(=O)/C=C/c2ccc(Cl)c(Cl)c2)C1` (stereo not given), the growth inhibition is 14% (inactive).

With `CC(C)C[C@H](Nc1ccnc(NCC2CCCCC2)n1)C(=O)Nc1ccccc1`, the growth inhibition is 42% (inactive).

Turning to `CC(=O)C=C1CC(=O)N(C[C@@H](O)[C@H]2O[C@@H]3OC(C)(C)O[C@@H]3[C@H]2O)c2ccccc2N1`, the growth inhibition was 2% (inactive).

On to `Cc1noc(C)c1-c1cccc(CNCc2ccc(-c3cccc(-c4nc5ccccc5[nH]4)c3)cc2)c1`, for which the growth inhibition was 57% (active).

With `CCNc1cc(C(=O)N[C@@H](Cc2ccccc2)[C@H](O)CNC(CC)c2cccc(Cl)c2)cc(N2CCCC2=O)c1` (stereo not given in full), the growth inhibition was 99% (active).

Regarding `CC(C)(C)NC(=O)C(c1ccc(F)cc1)N(C(=O)c1ccc(CN2CCOCC2)o1)c1ccc(C2CCCCC2)cc1` (stereo not given), the growth inhibition is 68% (active).

Take `Cc1noc(C)c1-c1cccc(CNCc2ccc(-c3ccc(-c4nc5ccc(F)cc5[nH]4)cc3)cc2)c1`: the growth inhibition is 92% (active).

Take `O=C1OC2(CCN(C(=O)c3ccc(-n4cnnn4)cc3)CC2)CN1Cc1ccc(Cl)c(Cl)c1`: the growth inhibition was 70% (active).

Regarding `CC(C)(C)C1CCC(C(=O)c2ccc3ccccc3c2O)CC1` (stereo not given), the growth inhibition was 63% (active).

With `CCN(CC)CCN(Cc1ccc(-c2ccc(C(F)(F)F)cc2)cc1)C(=O)Cn1c(CCc2cccc(F)c2F)cc(=O)c(C)c1C`, the growth inhibition was 87% (active).

With `O=C(CCc1cccnc1)Nc1cccc(-c2ccc(-c3nc4ccc(C(F)(F)F)cc4[nH]3)s2)c1`, the growth inhibition was 13% (inactive).

On to `CCCNC(=O)Nc1ccc(N(C)c2ccnc(NC3CC3)n2)cc1`, for which the growth inhibition is 88% (active).

As for `NCCCNc1ccc(-c2ccc(NC(=O)Nc3cc(C(F)(F)F)ccc3F)cc2)cn1`, the growth inhibition is 66% (active).

As to `Cc1cccc(CN2CCCN(Cc3cccc(C(=O)Nc4ccc(C(C)(C)C)cc4)c3)CC2)c1`, the growth inhibition is 40% (inactive).

For the molecule `CCn1ccc2c(N3CCCC3=O)cc(C(=O)N[C@@H](Cc3ccccc3)[C@H](O)CNC3CCCCC3)cc21`, the growth inhibition is 98% (active).

On to `Cc1ccccc1C(=O)Nc1cccc(-c2nc3ncccn3c2C)c1`, for which the growth inhibition is 94% (active).

With `O=S(=O)(Nc1ccc(CCN2CCCCC2CCN2CCCC2)cc1)c1cccc2cccnc12` (stereo not given), the growth inhibition was 0% (inactive).

Consider `Cc1cccc2[nH]c(-c3ccc(-c4ccc(CN5CCOCC5)cc4)cc3)nc12`, for which the growth inhibition was 86% (active).

In the case of `CC(CN1CCN(C)CC1)C(=O)Nc1cccc(-c2cccc(-c3nc4ccccc4[nH]3)c2)c1` (stereo not given), the growth inhibition is 19% (inactive).

Consider `NC(N)=NCCCN(Cc1ccccc1)c1ccccc1`, for which the growth inhibition is 97% (active).

Turning to `OCCN1CCN(C(=S)Nc2ccccc2)CC1`, the growth inhibition was 7% (inactive).

The next assay is described as follows: HepG2 cytotoxicity, primary screen, cytotoxicity control for P. falciparum antimalarial project, cell-based, ATP luminescence (AID 2303).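 Also: 0% = DMSO wells and 100% = digitonin-killed cells.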 As to conditions: HepG2 viability, 24-48 h, at 10 µM, active compounds read high.
One may read the inhibition as the change of the read-out against control, counted positive when it falls. For the molecule `O=C(N[C@H]1CCN(Cc2ccc(OCCN3CCNCC3)c(Br)c2)C1)c1ccc(Cl)c(Cl)c1`, the inhibition is 69% (active).

In the case of `CCOc1cc(C(=O)NC2CCN(Cc3ccccc3)CC2)ccc1-c1nc2ccc(Cl)cc2[nH]1`, the inhibition was 10% (inactive).

As for `O=C(Nc1cccc(-c2ccc(-c3nc4ccccc4[nH]3)cc2)c1)c1cnn2cccnc12`, the inhibition is 9% (inactive).

For the molecule `Cc1cccc2[nH]c(-c3ccc(-c4ccc(NC(=O)Nc5cccc(C#N)c5)cc4)cc3)nc12`, the inhibition is 28% (inactive).

Consider `CCN1CCN(CCCCNc2c3ccccc3nc3ccccc23)CC1`, for which the inhibition was 22% (inactive).

Regarding `CCc1c(C)nc(-n2nc(C)cc2NC(=O)CC(c2ccccc2)c2ccccc2)[nH]c1=O`, the inhibition was 41% (inactive).

With `Cc1cc(CN2C(=O)C(c3ccccc3)(c3ccccc3)N=C2N)c(C(F)(F)F)o1`, the inhibition is 11% (inactive).

For the molecule `CC(=O)Nc1ccc(CN2CCC(NC(=O)c3ccc(-c4cccc(Cl)c4)s3)CC2)cc1`, the inhibition was 34% (inactive).

For `COc1ccc2nccc(NN=Cc3ccccc3[N+](=O)[O-])c2c1`, the inhibition was 67% (active).

As to `Cc1cc(C(=O)OCC(N)=O)c(C)n1-c1ccc(F)cc1`, the inhibition was -12% (inactive).

On to `COc1ccc(Nc2nc(NN=Cc3ccc(-c4ccc([N+](=O)[O-])cc4)o3)nc(Nc3ccccc3)n2)cc1`, for which the inhibition was -8% (inactive).

For the molecule `COc1ccc2nccc([C@@H](O)CN3CCC(NC(=O)c4ccc(Cl)c(Cl)c4)CC3)c2c1`, the inhibition is 21% (inactive).

For `Cc1cccc2[nH]c(-c3ccc(-c4ccc(CN5CCN(CC6CCCN(C)C6)CC5)cc4)cc3)nc12` (stereo not given), the inhibition is 91% (active).

In the case of `CCOc1ccc(OCCCON2C(N)=NC(N)=NC2(C)C)cc1`, the inhibition was 63% (active).

As for `Cc1cccc(-n2nc(C)c3c2NC(=O)CC3C(=O)c2ccc(Cl)s2)c1` (stereo not given), the inhibition is 13% (inactive).

As to `CCN(CCCN1CCCCC1)c1cc(C)nc(Nc2cc(Cl)ccc2C)n1`, the inhibition was 36% (inactive).

For the molecule `O=C(Nc1ccc(Cl)cn1)c1sc2ccccc2c1O`, the inhibition was 2% (inactive).

`Nc1c(Cl)cc(C(O)CNCCCCCCOCCc2ccc(CO)s2)cc1Cl` (stereo not given): the inhibition is 1% (inactive).

`COc1ccccc1C(C)NCC(=O)Nc1ccccc1Sc1ccccc1` (stereo not given): the inhibition was -7% (inactive).

As to `COc1ccccc1/C=C/C(=O)N(C)C1CCN(CCCCCNC(=O)/C=C/c2ccc(Cl)c(Cl)c2)C1` (stereo not given), the inhibition is 10% (inactive).

Take `CC(C)C[C@H](Nc1ccnc(NCC2CCCCC2)n1)C(=O)Nc1ccccc1`: the inhibition is 6% (inactive).

As to `CC(=O)C=C1CC(=O)N(C[C@@H](O)[C@H]2O[C@@H]3OC(C)(C)O[C@@H]3[C@H]2O)c2ccccc2N1`, the inhibition was -8% (inactive).

For the molecule `Cc1noc(C)c1-c1cccc(CNCc2ccc(-c3cccc(-c4nc5ccccc5[nH]4)c3)cc2)c1`, the inhibition is 50% (active).

With `CCNc1cc(C(=O)N[C@@H](Cc2ccccc2)[C@H](O)CNC(CC)c2cccc(Cl)c2)cc(N2CCCC2=O)c1` (stereo not given in full), the inhibition is 12% (inactive).

In the case of `CC(C)(C)NC(=O)C(c1ccc(F)cc1)N(C(=O)c1ccc(CN2CCOCC2)o1)c1ccc(C2CCCCC2)cc1` (stereo not given), the inhibition was 0% (inactive).

For the molecule `Cc1noc(C)c1-c1cccc(CNCc2ccc(-c3ccc(-c4nc5ccc(F)cc5[nH]4)cc3)cc2)c1`, the inhibition is 23% (inactive).

In the case of `O=C1OC2(CCN(C(=O)c3ccc(-n4cnnn4)cc3)CC2)CN1Cc1ccc(Cl)c(Cl)c1`, the inhibition is 11% (inactive).

`CC(C)(C)C1CCC(C(=O)c2ccc3ccccc3c2O)CC1` (stereo not given): the inhibition was -4% (inactive).

Take `CCN(CC)CCN(Cc1ccc(-c2ccc(C(F)(F)F)cc2)cc1)C(=O)Cn1c(CCc2cccc(F)c2F)cc(=O)c(C)c1C`: the inhibition is 35% (inactive).

As to `O=C(CCc1cccnc1)Nc1cccc(-c2ccc(-c3nc4ccc(C(F)(F)F)cc4[nH]3)s2)c1`, the inhibition was 35% (inactive).

In the case of `CCCNC(=O)Nc1ccc(N(C)c2ccnc(NC3CC3)n2)cc1`, the inhibition was 28% (inactive).

Turning to `NCCCNc1ccc(-c2ccc(NC(=O)Nc3cc(C(F)(F)F)ccc3F)cc2)cn1`, the inhibition was -3% (inactive).

As for `Cc1cccc(CN2CCCN(Cc3cccc(C(=O)Nc4ccc(C(C)(C)C)cc4)c3)CC2)c1`, the inhibition is 98% (active).

With `CCn1ccc2c(N3CCCC3=O)cc(C(=O)N[C@@H](Cc3ccccc3)[C@H](O)CNC3CCCCC3)cc21`, the inhibition is 12% (inactive).

For the molecule `Cc1ccccc1C(=O)Nc1cccc(-c2nc3ncccn3c2C)c1`, the inhibition is -5% (inactive).

As to `O=S(=O)(Nc1ccc(CCN2CCCCC2CCN2CCCC2)cc1)c1cccc2cccnc12` (stereo not given), the inhibition is 20% (inactive).

On to `Cc1cccc2[nH]c(-c3ccc(-c4ccc(CN5CCOCC5)cc4)cc3)nc12`, for which the inhibition is 29% (inactive).

`CC(CN1CCN(C)CC1)C(=O)Nc1cccc(-c2cccc(-c3nc4ccccc4[nH]3)c2)c1` (stereo not given): the inhibition is 23% (inactive).

With `NC(N)=NCCCN(Cc1ccccc1)c1ccccc1`, the inhibition was -13% (inactive).

Regarding `OCCN1CCN(C(=S)Nc2ccccc2)CC1`, the inhibition was 6% (inactive).
